Screening data from PubChem BioAssay.
GCN5L2 inh-1 = qHTS Assay for Inhibitors of GCN5L2; GCN5L2 HAT assay, ThioGlo1 CoA-SH fluorescence; actives 0.21% (n = 390,000); Histone acetyltransferase KAT2A (Homo sapiens), Q92830; Potency, µM (highest dose often 58.9 µM), without a hit: top-dose activity change, negative = inhibition, most hits filed as inhibitors; note: potency is the fitted concentration of half-maximal effect; % is set by controls: 0 for no effect and ±100 for the full control effect
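Free CoA generated was detected with ThioGlo1 (50uM) fluorescence at Ex340nm/Em540nm, read immediately and after 20 min at room temperature. Enzyme, 20 nM in HEPES pH 7.5 buffer, saw compounds 15 min before adding 75uM H3(1-25) peptide and 70uM acetyl-CoA.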
APE1 inh-1 = qHTS Assay for Inhibitors of the Human Apurinic/apyrimidinic Endonuclease 1 (APE1); DNA repair nuclease/redox regulator APEX1 (Homo sapiens), P27695; recombinant APE1, TAMRA/BHQ-2 abasic DNA cleavage fluorescence; Potency, µM (series often up to 65.8 µM), inactives show at the top dose activity change, negative = inhibition, hits mostly inhibitors; actives 0.35% (n = 350,000); AID 2517, 2012;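 note: potency is the fitted concentration of half-maximal effect; plate controls were vehicle for no effect and reference inhibitor for full effect; nearly all actives have a fitted effect of over 55% in size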
Target sequence (P27695 whole entry, looked up): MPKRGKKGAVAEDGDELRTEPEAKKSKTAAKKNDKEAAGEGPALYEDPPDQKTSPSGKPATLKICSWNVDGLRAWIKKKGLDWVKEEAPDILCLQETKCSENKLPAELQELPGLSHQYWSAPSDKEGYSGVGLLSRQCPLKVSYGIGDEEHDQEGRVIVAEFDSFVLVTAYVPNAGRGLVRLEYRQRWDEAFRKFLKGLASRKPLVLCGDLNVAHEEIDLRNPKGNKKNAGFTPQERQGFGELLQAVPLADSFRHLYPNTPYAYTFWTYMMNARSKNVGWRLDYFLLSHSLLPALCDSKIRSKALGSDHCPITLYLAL
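Step 1: APE1 (0.75 nM) with compound, 15 min RT. Step 2: add 50 nM fluorophore/quencher THF duplex. Step 3: three fluorescence reads 60 s apart (525/598 nm); read 3 minus read 1 = reaction progress.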
RECQ1 inh-1 = qHTS Assay for Inhibitors of RecQ-Like Dna Helicase 1 (RECQ1) | RECQ1 DNA unwinding, red fluorescence kinetic read | actives 0.54% (n = 240,000) | Potency, µM (titrated, usually from 57.3 µM), for inactives: at the highest dose activity, negative = inhibition, actives largely listed as inhibitors;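 note: potency is the fitted concentration of half-maximal effect; plate controls were vehicle for no effect and no enzyme for full effect; nearly all actives have a fitted effect of over 30% in size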
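RECQ1T1 50 nM; forked duplex (20 bp + 30-nt ss tails) 200 nM, ATP 2 mM final; pH 8.0, 2 mM MgCl2, 2.5 ug/ml poly(dI-dC); 15 min compound preincubation; discontinuous kinetic read over 2 h at RT.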
BLM inh-1 = qHTS Assay for Inhibitors of Bloom's syndrome helicase (BLM) | actives 0.2% (n = 350,000) | AID 2528, 2010 | RecQ-like DNA helicase BLM (Homo sapiens), P54132 | Potency, µM (titrated, usually from 56.1 µM), inactives show top-dose activity change, negative = inhibition, hits mostly inhibitors | recombinant BLM DNA unwinding, fluorescence dequenching;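 note: potency is the fitted concentration of half-maximal effect; plate controls were vehicle for no effect and no enzyme for full effect; nearly all actives have a fitted effect of over 35% in size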
KDM4E inh = qHTS Assay for Inhibitors of Human Jumonji Domain Containing 2E (JMJD2E); Lysine-specific demethylase 4E (Homo sapiens), B2RXH2; actives 1.6% (n = 230,000); JMJD2E catalytic domain, FDH-coupled NADH fluorescence (FDH is formaldehyde dehydrogenase); Potency, µM (series often up to 57.1 µM), for the others: at the highest dose activity change, negative = inhibition, usual class: inhibitors; active = well fitted inhibition curve with a large enough effect, not every such curve was filed as active; inconclusive = small, poorly fitted or top-dose-only effect, or another doubt; inactive = no such curve, though single readings can be large or run the other way;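 note: potency is the fitted concentration of half-maximal effect; 0% = wells with enzyme and -100% = buffer wells without enzyme; nearly all actives have a fitted effect of over 50% in size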
Target sequence (B2RXH2 1-337 limits assumed): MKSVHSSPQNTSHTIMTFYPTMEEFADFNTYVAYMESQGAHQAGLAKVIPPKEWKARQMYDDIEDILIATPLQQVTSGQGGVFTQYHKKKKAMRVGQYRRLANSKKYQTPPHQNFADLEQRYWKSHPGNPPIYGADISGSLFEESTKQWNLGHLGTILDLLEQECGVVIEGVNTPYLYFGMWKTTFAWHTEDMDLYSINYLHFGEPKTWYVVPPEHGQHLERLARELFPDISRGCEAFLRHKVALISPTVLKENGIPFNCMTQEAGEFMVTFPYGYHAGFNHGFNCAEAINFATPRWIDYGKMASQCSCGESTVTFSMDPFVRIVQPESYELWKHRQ
TDP1 block = qHTS Assay for Inhibitors of Tyrosyl-DNA Phosphodiesterase (TDP1); Tyrosyl-DNA phosphodiesterase 1 (Homo sapiens), Q9NUW8; recombinant TDP1, AlphaScreen DNA substrate cleavage; Potency, µM (top dose mostly 130 µM), without a hit: at the top dose activity change, negative = inhibition, actives largely listed as inhibitors; actives 0.28% (n = 350,000); AID 485290, 2010; note: potency is the fitted concentration of half-maximal effect; % is set by controls: 0 for no effect and ±100 for the full control effect; nearly all actives have a fitted effect of over 40% in size
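Tdp1 1 nM final; 15 min RT w/ cpd; substrate 15 nM, 5 min; beads 10 ug/ml, 10 min; AlphaScreen read. Neg ctrl: no enzyme.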
APE1 dye cs = Counterscreen for APE1 Inhibitors: Fluorescent Dye Displacement Assay. shares compounds with APE1 inh-1. DNA fluorescent dye displacement counterscreen, fluorescence. Potency, µM (titrated, usually from 28.5 µM), without a hit: top-dose activity change, negative = inhibition, hits mostly inhibitors. actives 7% (n = 480). AID 2564, 2010;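 note: loss of thiazole orange fluorescence as the dye is displaced from duplex DNA; potency is the fitted concentration of half-maximal effect; 0% = ThO with dsDNA and no compound and -100% = ThO without dsDNA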
Endo IV inh = Counterscreen for APE1 Inhibitors: qHTS Assay for Inhibitors of Endonuclease IV | actives 4% (n = 560) | Potency, µM (doses to about 27.1 µM), without a hit: at the top dose activity change, negative = inhibition, usual class: inhibitors | shares compounds with APE1 inh-1 | E. coli Endo IV, fluorogenic AP-site DNA cleavage | AID 2565, 2010;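 note: potency is the fitted concentration of half-maximal effect; plate controls were uninhibited enzyme wells for no effect and no enzyme buffer wells for full effect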
APE1 inh-2 = Confirmation qHTS Assay for Inhibitors of the Human Apurinic/apyrimidinic Endonuclease 1 (APE1). shares compounds with APE1 inh-1. purified APE1, fluorogenic abasic-site DNA cleavage. Potency, µM (highest dose often 57.1 µM), inactives show at the highest dose activity change, negative = inhibition, usual class: inhibitors. actives 44% (n = 750); note: potency is the fitted concentration of half-maximal effect; % is set by controls: 0 for no effect and ±100 for the full control effect; nearly all actives have a fitted effect of over 30% in size
APE1 FP inh = qHTS FP-Based Assay for Inhibitors of the Human Apurinic/apyrimidinic Endonuclease 1 (APE1); shares compounds with APE1 inh-1; APE1 binding to TAMRA-labelled double-stranded DNA, fluorescence polarization displacement; Potency, µM (doses to about 28.5 µM), inactives show at the top dose activity, negative = inhibition, actives largely listed as inhibitors; actives 7% (n = 480); AID 2573, 2010; note: potency is the fitted concentration of half-maximal effect; % is set by controls: 0 for no effect and ±100 for the full control effect
BLM inh-2 = qHTS Confirmation Assay for Inhibitors of Bloom's syndrome helicase (BLM). actives 40% (n = 220). Potency, µM, for the others: max response, negative = inhibition, hits mostly inhibitors. BLM DNA unwinding, fluorescence quenching, biochemical. shares compounds with BLM inh-1;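 note: strand separation dequenches TAMRA so unwinding raises red fluorescence; potency is the fitted concentration of half-maximal effect; series mostly up to about 69 µM; % is set by controls: 0 for no effect and ±100 for the full control effect; nearly all actives have a fitted effect of over 45% in size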
RECQ1 conf = Confirmation qHTS Assay for Inhibitors of RecQ-Like Dna Helicase 1 (RECQ1); shares compounds with RECQ1 inh-1; Potency, µM (doses to about 229 µM), for inactives: at the top dose activity change, negative = inhibition, most hits filed as inhibitors; AID 2708, 2010; actives 28% (n = 610); RECQ1 helicase DNA unwinding, fluorescence; note: potency is the fitted concentration of half-maximal effect; % is set by controls: 0 for no effect and ±100 for the full control effect; nearly all actives have a fitted effect of over 45% in size
ADP FP counter = Counterscreen for RECQ1 Inhibitors: ADP Fluorescence Polarization Displacement Assay; shares compounds with RECQ1 inh-1; ADP fluorescence polarization displacement counterscreen; Potency, µM (highest dose often 228 µM), for the others: at the highest dose activity change, negative = inhibition, usual class: inhibitors; actives 27% (n = 530); note: potency is the fitted concentration of half-maximal effect; % is set by controls: 0 for no effect and ±100 for the full control effect; nearly all actives have a fitted effect of over 45% in size
RECQ1 inh-2 = Confirmation qHTS Assay for Inhibitors of RecQ-Like Dna Helicase 1 (RECQ1) - Round 2 Cherry Picks; shares compounds with RECQ1 inh-1; recombinant RECQ1 DNA unwinding, red fluorescence; Potency, µM (doses to about 119 µM), inactives show at the highest dose activity, negative = inhibition, actives largely listed as inhibitors; actives 15% (n = 1,100); AID 504841, 2011; note: potency is the fitted concentration of half-maximal effect; % is set by controls: 0 for no effect and ±100 for the full control effect; nearly all actives have a fitted effect of over 50% in size
GCN5L2 inh-2 = qHTS Assay for Inhibitors of GCN5L2: Hit confirmation; AID 588347, 2011; shares compounds with GCN5L2 inh-1; GCN5L2 HAT, ThioGlo1 CoA fluorescence, 20 min; Potency, µM, hits mostly inhibitors; actives 70% (n = 140)
* hit, by the source's call; i = inactive; u = inconclusive; x = no result given; ! = repeats disagree; [ ] = dose if it differs, or a comment. This excerpt belongs to a sample that is enriched for hits. Unless noted, calls come from the whole dose curve; as a rule, active = well fitted curve in the direction sought with a large enough effect; inconclusive = small, poorly fitted or top-dose-only effect, or another doubt; inactive = no such curve, though single readings can be large; an effect the other way counts as inactive or inconclusive.

SMILES	GCN5L2 inh-1	APE1 inh-1	RECQ1 inh-1	BLM inh-1	KDM4E inh	TDP1 block	BLM inh-2	others
CCOc1ccc(CC(=O)Nc2nnc3n2CCS3)cc1	0%	x	x	-2%	x	-4%	x
CC1=NN(c2ccc(Cl)c(C(=O)O)c2)C(=O)/C1=C\c1ccc(-c2ccc(C(=O)O)cc2)o1	u	25µM*	u	-4%	u	79µM*	x	APE1 dye cs=u;Endo IV inh=10%;APE1 inh-2=13µM*;APE1 FP inh=1%;RECQ1 inh-2=u
CC1(OC(=O)c2cccs2)C(=O)C=C2C=C3CCCN3C=C2C1=O (stereo unspecified)	-3%	8.9µM*	25µM*	22µM*	5.6µM*	x	x	APE1 dye cs=0%;Endo IV inh=17%;APE1 inh-2=u;APE1 FP inh=-8%;RECQ1 conf=35µM*;ADP FP counter=35µM*;RECQ1 inh-2=u
O=C(Cn1c(=O)n(Cc2ccco2)c(=O)c2c3c(sc21)CCCCC3)c1ccccc1	-16%	u	-28%	-22%	0%	-14%	x	APE1 dye cs=u;Endo IV inh=-6%;APE1 inh-2=-23%[24.4 µM];APE1 FP inh=5%
CCOC(=O)C1CCc2sc(N)c(C#N)c21 (stereo unspecified)	-19%	u	25µM*	-6%	u	11%	x	APE1 dye cs=-4%;Endo IV inh=0%;APE1 inh-2=-8%[24.4 µM];APE1 FP inh=u;RECQ1 conf=11%[114 µM];ADP FP counter=-1%[91.9 µM]
COc1ccc(CCn2c(O)cc3nn(-c4nc5ccccc5s4)c(=O)c-3c2C)cc1	25µM*	32µM*	25µM*	-27%	28µM*	x	x	APE1 dye cs=u;Endo IV inh=9%;APE1 inh-2=16µM*;APE1 FP inh=4%;RECQ1 conf=20%[114 µM];ADP FP counter=-3%[91.9 µM];RECQ1 inh-2=-15%;GCN5L2 inh-2=u
CCCCCCOc1ccc(C(=N)N(CCCC)CCCC)c2ccccc12	-7%	x	x	3%	x	x	x
CC1=Nc2ccccc2/C1=C\c1nc(-c2ccccc2)oc1O	-6%	-5%	-8%	-11%	-8%	-3%	x
CC(=O)Nc1sc2c(c1-c1nc3ccccc3s1)CCN(C(C)C)C2	-14%	13µM*	u	212%	u	x	459%	APE1 dye cs=6%;Endo IV inh=13µM*;APE1 inh-2=3.5µM*;APE1 FP inh=2.5µM*;RECQ1 inh-2=45µM*
CC(C)Cn1c(N)c(C(=O)NCC2CCCO2)c2nc3ccccc3nc21 (stereo unspecified)	-15%	-7%	14%	8.9µM*	u	-11%	-10%
O=C(COc1cccc(C(F)(F)F)c1)N1CCN(c2ccc(O)cc2)CC1	4%	-8%	-5%	-1%	u	-3%	x
COc1ccc(OC)c(C2=Nn3c(nnc3-c3ccccc3C)SC2)c1	x	0%	-4%	-2%	x	11%	x
COc1ccc(S(=O)(=O)NCCCCCC(=O)O)cc1C(=O)O	2%	9%	-9%	-4%	-1%	1%	x	RECQ1 conf=10%;ADP FP counter=-7%
Cc1nc2ccccc2n1Cc1ccccc1	-6%	-11%	x	-3%	x	x	x
CC1Cc2ccccc2N1c1nc(C2CC2)nc2c1nnn2Cc1ccccc1 (stereo unspecified)	u	-1%	-1%	-14%	u	3%	x
CC1(C)C(=O)NC2=C1C(=O)C(=O)c1ccccc12	12%	u	8.9µM*	2.5µM*	u	18%	5.1µM*	RECQ1 conf=0.5µM*;ADP FP counter=8.9µM*
CC1(C)Cc2c(C#N)c(N3CCN(C(=O)c4ccccc4Cl)CC3)nc(-c3ccco3)c2CS1	u	-11%	-21%	14µM*	u	1%	u
Cc1ccccc1Nc1nc(NCc2ccco2)c2ccccc2n1	-6%	15%	-18%	-4%	u	11%	x
